Assay results from PubChem BioAssay (NCI).
About 83,000 compounds went through this panel and 20% of them were active in at least one assay; those are over-represented in the sample as a whole.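 The endpoint reported here, percent growth, reads 100 for growth as untreated, 0 for no net growth and -100 for all cells dead.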 A number with no mark means an inactive call. Active and inactive are the calls of the source.

What follows are molecules tested on OVCAR-4 ovarian (assay: NCI-60 one-dose screen, 48 h (100 = growth as untreated, 0 = no growth, -100 = all killed)). Settings: 10 µM unless noted.
Method: Growth inhibition of the OVCAR-4 human tumor cell line is measured as a screen for anti-cancer activity. Cells are grown in 96 well plates and exposed to the test compound for 48 hours. Compounds are tested at a single concentration, which is 10^-5 M for most compounds. The reported endpoint is percent growth (GI% or GIPRCNT), where numbers from 0 - 100% represent growth inhibition, and numbers from -100% - 0 represent cell death. For example, a value of 40 represents 60% growth inhibition. A value of 0 means no net growth occurred over the course of the experiment. A value of -40 indicates 40% of cells at the beginning of the experiment died by the end of the experiment. A value of -100 means all cells are dead at the end of the experiment.
NCI-60 Human Tumor Cell Lines Screen was performed using the standard one-dose NCI protocol, which is described in more detail at https://dtp.cancer.gov/discovery_development/nci-60/default.htm.
Compounds with GIPRCNT values below 10 were considered active. Activity score was based on GIPRCNT using the following formula: […]
Score is 0 for GIPRCNT values of 100 or above, 50 for GIPRCNT values of 0, and 100 for GIPRCNT values of -100.
With CCOC(=O)N1CCc2c(sc3nc4nc[nH]n4c(=O)c23)C1 the growth was 109%.
Work on COc1c(Cl)cc(Cl)c2ccc(C=C3C(=O)NC(=S)NC3=O)nc12 yielded a growth of 109%.
Molecule CCCCN(CCCC)CCc1c(C)cc(C)c(CCN(CCCC)CCCC)c1O has a growth of 30.8%.
In the case of COc1ccc2c(/C=C3/C(=O)NC(=S)NC3C)cc(=O)oc2c1 (stereo not given), the growth is reported as 100%.
For CC(C)CN(C(=O)c1ccc(Cl)cc1)c1c(N)n(CC(C)C)c(=O)[nH]c1=O, the growth was 107%.
Work on COc1ccc(NC(=O)c2sc3nc(C)c(C(=O)c4ccc(OC)cc4)cc3c2N)cc1 yielded a growth of 61.7%.
For CC(=O)O[C@H]1CC[C@@]2(C)[C@@H](CC[C@@H]3[C@@H]2CC[C@@]2(C)[C@H]3CC[C@]2(O)C(C)=O)C1, the growth was 102%.
For C=C1C(=O)O[C@H]2[C@H]1CC/C(CNC(=O)/C=C/c1ccc(Br)cc1)=C\CC[C@@]1(C)O[C@@H]21, the growth was 44.7%.
In the case of CCC(C)C(N)C(=O)NNc1n[nH]c(=S)n1N (stereo not given), the growth is reported as 102%.
Molecule COc1cc(/C=C/C(=O)c2ccc(Nc3ncnc4ccccc34)cc2)cc(OC)c1 has a growth of 79.8%.
For O=C(CN1CCOCC1)Nc1ccc2ncnc(Nc3ccc(Oc4cccc(F)c4)c(Cl)c3)c2c1, the growth was 73.4%.
Work on CC(=O)c1c(-c2ccc(OC(F)(F)F)cc2)nc2ccccn12 yielded a growth of 100%.
O=C(Nc1ccccc1)Oc1ccccc1-c1ccccc1 showed a growth of 103%.
In the case of COc1cc(-c2cc(=O)oc3cc(O)ccc23)c(OC)c2c1OCO2, the growth is reported as 68.9%.
Work on COc1cc(NCCN(CC(C)C)C2CCCC2)c2ncccc2c1 yielded a growth of 36.6%.
For BrC(Br)(Br)c1cnc2ccccc2n1, the growth was 44.1%.
Work on N/C(=N\N=C\c1cc2ccccc2[nH]1)N/N=C/c1cc2ccccc2[nH]1 yielded a growth of 83%.
In the case of C=C1C(=O)O[C@H]2[C@H]1CC/C(COC(=O)NCCc1c[nH]c3ccc(Cl)cc13)=C\CC[C@@]1(C)O[C@@H]21, the growth is reported as -80.8% (active).
Molecule CNC(=O)NCC1OC(n2cnc3c(NC(=O)Nc4ccccc4)ncnc32)C(O[Si](C)(C)C(C)(C)C)C1O[Si](C)(C)C(C)(C)C (stereo not given) has a growth of 29.6%.
CC(=O)OCC(=O)C1(O)C(C)CC2C3C=C(C)C4=Cc5c(cnn5-c5ccccc5)CC4(C)C3C(O)CC21C (stereo not given) showed a growth of 43.2%.
Work on CC(C)(C)CC(C)(C)Nc1c(-c2ccc3c(c2)OCO3)nc2cnccn12 yielded a growth of 86.9%.
Work on O=C1Nc2c(ccc(Cl)c2Cl)/C1=C/c1ccc([N+](=O)[O-])cc1 yielded a growth of 100%.
CN1CCN(Cc2ccc(NC(=O)c3cncc(C#Cc4cnccc4C(F)(F)F)c3)cc2C(F)(F)F)CC1 gave a growth of 59.2%.
In the case of Cc1c2c(cc[n+]1Cc1ccccc1)c1ccc(OCC3CCCCC3)cc1n2CC1CCCCC1, the growth is reported as -94.3% (active).
O=S(=O)(NCCCNc1nccc(-c2c(-c3ccccc3)nc3occn23)n1)c1ccc(Cl)cc1 showed a growth of 103%.
For Cn1c(COC(=O)NCCc2ccccn2)nc2c(N3CCOCC3)nc(Cl)nc21, the growth was -59.3% (active).
In the case of CC1(C)CN(Cc2ccccc2)CCN1Cc1ccccc1, the growth is reported as 113%.
C=C(C)[C@@H]1CC[C@]2(C(=O)N3CCN(C)CC3)CC[C@]3(C)[C@H](CC[C@@H]4[C@@]5(C)CCC(=O)C(C)(C)[C@@H]5CC[C@]43C)[C@@H]12 gave a growth of 83.5%.
With O=C1c2cccnc2C(=O)c2nc3cc(N4CCN(C5CC5)CC4)ccc3nc21 the growth was -87.8% (active).
Molecule CC(C)(C)OC(=O)N1CCN(c2ccc(N)cc2)C(=O)C1 has a growth of 108%.
Molecule COc1cc2nc(-c3ccc(C(F)(F)F)cc3)cc(OCCCN3CCCCC3)c2cc1OC has a growth of 54.7%.
O=C(N/N=C/c1ccc(O)c(O)c1)c1sc2ccccc2c1Cl gave a growth of 92.7%.
Work on COc1ccc(C2=C(c3ccccc3)c3ccc(OC(C)=O)cc3OC2(C)C)cc1 yielded a growth of 88.2%.
OC1(c2ccc(Cl)c(C(F)(F)F)c2)CCN(CCCC(c2ccc(F)cc2)c2ccc(F)cc2)CC1 was tested, and the growth was -10.8% (active).
CS(=O)(=O)c1ccc(-c2cc(-c3nnc(SCC(=O)Nc4ccc(C(=O)/C=C/c5ccc(Cl)cc5)cc4)n3-c3ccccc3)c3ccccc3n2)cc1 gave a growth of 102%.
Cc1ccc(/C=C/C(=O)c2ccc(N)cc2)c(C)c1 showed a growth of 73%.
In the case of CC[C@H](C)[C@@H]1NC(=O)[C@H](Cc2ccc(O)cc2)N(C)C(=O)[C@H](Cc2ccccc2)NC(=O)CN(C)C(=O)[C@@H]2CCCN2C(=O)[C@@H](Cc2ccccc2)N(C)C(=O)[C@H](CC(C)C)NC1=O, the growth is reported as -4.8% (active).
CC(=O)N1c2ccccc2NC2=C(C(=O)N(C)C2(C)C)C1C (stereo not given) was tested, and the growth was 55.2%.
In the case of CC(O)(CO)c1ccccc1 (stereo not given), the growth is reported as 103%.
With CN(C)CCCn1c2c(c3ccc(-c4ccn[nH]4)cc3c1=O)C(=O)c1ccccc1-2 the growth was 77.9%.
